AHR act = activates the human aryl hydrocarbon receptor. AHR-responsive luciferase reporter cells, luminescence. AID 2796. activation, % at 5 µM. P35869. actives 2.5% (n = 320,000); in the data active means activation above about 47%;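 further: 0% = vehicle wells and 100% = reference agonist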
DAX1 inh-1 = inhibitors of human orphan nuclear receptor DAX1 (NR0B1); HEK293 Gal4-DAX1 luciferase reporter, luminescence; actives 0.99% (n = 340,000); inhibition, % at 6.75 µM; P51843; AID 504766;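 active means inhibition above the mean over all tested compounds plus 3 SD, cut at about 4.2% in these data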;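 further: 0% = DAX1-transfected cells with DMSO and 100% = empty-vector control cells with DMSO; inhibition shows as a rise in luminescence from relieved DAX1 repression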
Target sequence (P51843 207-470 limits assumed): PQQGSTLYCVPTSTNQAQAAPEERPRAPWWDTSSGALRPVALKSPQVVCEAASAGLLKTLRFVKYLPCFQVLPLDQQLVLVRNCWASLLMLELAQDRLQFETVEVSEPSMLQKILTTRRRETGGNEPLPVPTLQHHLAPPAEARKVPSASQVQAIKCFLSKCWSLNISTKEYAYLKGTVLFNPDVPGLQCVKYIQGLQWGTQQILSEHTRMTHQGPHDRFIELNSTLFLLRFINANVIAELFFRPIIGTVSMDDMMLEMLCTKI
hcDAF-12 act = H. contortus DAF-12 activation, primary screen; actives 1.4% (n = 370,000); HEK293 hcDAF-12 lit1-tk-luc reporter, luminescence; 0% DMSO, 100% Δ7-dafachronic acid; AID 652067; activation, % at 6.8 µM;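 active means activation above the mean of all tested compounds plus 3 SD, cut at about 5.5% in these data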;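 further: 100% = response to 3 µM Δ7-dafachronic acid high control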
DAX1 inh-2 = blocks DAX1 repression of SF-1 activated StAR promoter. inhibition, % at 6.8 µM. HEK293T StAR-luciferase reporter, SF-1/DAX-1 repression relief. actives 1.1% (n = 370,000). AID 652010;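 active means inhibition above the mean over all tested compounds plus 3 SD, cut at about 3.6% in these data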;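 further: 0% = DAX-1 cells with DMSO and 100% = cells lacking DAX-1 with DMSO; higher inhibition means more luminescence from relief of DAX-1 repression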
hgDAF-12 ag = activates the H. glycines DAF-12 receptor ligand-binding domain; HEK293 GAL4-hgDAF12 UAS-luciferase reporter, agonist luminescence; normalized to butyrate control; activation, % at 6.8 µM; actives 1.8% (n = 370,000);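 active means activation above a cutoff set at the mean of all screened compounds plus 3 SD, cut at about 10% in these data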;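 further: 0% = DMSO wells and 100% = sodium butyrate wells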
ssDAF-12 act = activators of S. stercoralis DAF-12 nuclear receptor; HEK293 ssDAF-12/GRIP1 lit1-tk-luc reporter, luminescence; % of 3 µM dafachronic acid response; activation, % at 6.8 µM; actives 1% (n = 370,000); AID 652126;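 active means activation above the mean over all tested compounds plus 3 SD, cut at about 0.9% in these data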;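 further: 0% = DMSO-only wells and 100% = 3 µM delta7-dafachronic acid wells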
An asterisk follows results filed as active; . = not tested or not shown. Hits are enriched below; roughly 5.7% of the tested compounds scored in any of these assays.

SMILES	AHR act	DAX1 inh-1	hcDAF-12 act	DAX1 inh-2	hgDAF-12 ag	ssDAF-12 act
Nc1cc(N)cc(-c2nc3ccccc3o2)c1	72*	2	-1	-1	-2	-1
O=C(NNC(=O)C12CC3CC(CC(C3)C1)C2)c1ccccc1F	1	1	2	0	2	-1
CCOC(=O)c1ccoc1CSCC(=O)N1CCN(S(=O)(=O)c2ccc(C)cc2)CC1	13	-2	-1	0	0	-1
CCn1c(SCC(=O)Nc2ccc3c(c2)OCO3)nnc1C1CC1	20	4.9*	0	0	2	0
CCOC(=O)Cc1cc(=O)n2[nH]c(C)c(C#N)c2n1	-4	0	0	0	1	-2
O=C(Nc1ccc(-c2cnco2)cc1)c1ccc(Cl)cc1	-6	.	-2	0	0	-2
CN(C)CCC(Oc1ccccc1OCc1ccccc1)c1ccccc1 (configuration not stated)	2	3	-2	0	0	-2
Nn1c(SCC(=O)Nc2nccs2)nnc1-c1cc(-c2ccccc2)n[nH]1	.	.	3	1	11*	-1
COC(=O)/C(=C\Nc1ccccc1N)c1ncc(C(F)(F)F)cc1Cl	69*	1	5.7*	4.3*	12*	1
Cc1ccc(C(=O)Nc2oc(-c3ccccc3)cc2C#N)cc1	56*	0	0	0	0	-1
COc1ccc(C(=O)N2CCC(C(=O)O)CC2)cc1	-1	1	0	0	-1	-1
CCN(CC)CCNC(=O)c1cccc(NC(=O)C(=O)c2ccccc2NC(C)=O)c1	4	1	5.9*	0	4	0
CCCCc1cc(=O)oc2c(CN(C)C)c(O)c(Cl)cc12	1	0	-1	-1	-1	1.3*
CC(C)=NNc1ncnc2nc[nH]c12	.	6.3*	0	4	5	0
COc1ccc(Cl)c(NC(=O)NCCN2CCN(c3ccccc3)CC2)c1	6	0	-1	0	-1	-1
CC(C)c1onc(C(=O)N2CCOCC2)c1[N+](=O)[O-]	0	-1	-2	0	-1	-1
CC(C)N1CCc2c(sc(NC(=O)C(F)(F)F)c2-c2nc3ccccc3s2)C1	.	.	-1	.	9	0
Nc1[nH]c(C(=O)c2ccccc2)c(-c2cccc3ccccc23)c1C(=O)NC1CCCCC1	.	.	0	0	0	-1
CCN(CC)S(=O)(=O)c1cc(NC(=O)c2ccccc2OCc2c(C)noc2C)ccc1C	.	-1	-1	-1	1	-1
O=C(CCN1C(=O)/C(=C\c2ccccc2F)SC1=S)Nc1ccc(C(=O)O)c(O)c1	-2	2	0	3.9*	1	-1
O=c1c2cc(Br)ccc2nc(-c2ccc(Cl)cc2)n1O	50*	0	-1	0	1	0
O=C(NCCCN1CCOCC1)C(=O)N/N=C/c1ccc2c(c1)OCO2	4	4.4*	-1	0	-1	-1
O=C(Nc1nccs1)C1(S(=O)(=O)c2ccc(Cl)cc2)CC1	-1	0	1	0	2	-1
COc1cc(OC)c(-c2oc3ccccc3c(=O)c2O)c(OC)c1	.	-1	0	-1	-2	-1
COc1ccc(C(=O)C2CCCN(C3Cc4ccccc4C3)C2)c(OC)c1 (configuration not stated)	1	0	1	2	0	0.9*
SMILES	AHR act	DAX1 inh-1	hcDAF-12 act	DAX1 inh-2	hgDAF-12 ag	ssDAF-12 act
CCN(CC)C(=S)SCC(=O)c1ccc(F)cc1	3	2	3	2	9	1.1*
c1ccc(-c2noc(CN3CCN(c4ccccc4)CC3)n2)cc1	2	3	0	-1	1	-1
O=c1cc(-c2ccccc2)c2ccc(O)cc2o1	2	1	0	0	1	-1
O=c1c2ccccc2nc(-c2ccco2)n1/N=C/c1ccco1	62*	-1	1	-1	1	-1
C/C(=N\NC(=O)c1ccccc1C)c1ccc(NC(=O)c2cccs2)cc1	5	1	2	3	12*	-1
CCOc1ccc(C2C=C(c3ccc(F)cc3)Nc3ncnn32)cc1 (configuration not stated)	63*	0	3	1	4	-1
CCCc1nc2ccc(C)cn2c1Cc1ccsc1	.	.	5.6*	2	5	0
Cc1cccc(CN2CCN(C(=S)Nc3ccccc3)CC2)c1	-1	11*	1	1	0	-2
Nc1ccc(O)c(-c2nc3ccccc3s2)c1	22	1	4	2	7	1.2*
CCOc1ccc(NC(=O)COc2nsnc2N2CCCCC2)cc1	5	-1	-1	0	1	-1
C=C(C)c1cccc(C(C)(C)NC(=O)Nc2nnc(C(C)C)s2)c1	3	-1	-1	0	-1	-2
Cc1ccc2nc(SCC(=O)Nc3ccc4[nH]c(=O)[nH]c4c3)[nH]c2c1	.	0	3	3	2	1.0*
O=C(Nc1ccccc1C(=O)Nc1cccnc1)c1ccccc1	43	1	1	-1	-1	-1
O=C(Nc1ccc2nc(-c3ccc(Br)o3)[nH]c2c1)c1ccco1	-13	0	0	0	2	1
O=C(NCc1ccccc1F)C(=O)NCC1OCCCN1S(=O)(=O)c1cccs1 (configuration not stated)	8	0	-1	1	0	-1
COc1cccc(-n2c(CCn3nc(C)c([N+](=O)[O-])c3C)n[nH]c2=S)c1	-2	1	-1	0	-2	-1
CCOC(=O)CNC(=O)c1ccc(OCC(F)(F)F)cc1	-2	1	1	2	13*	0
CCOC(=O)Nc1ccc2c(c1)N(C(=O)CCN1CCN3CCCC3C1)c1ccccc1CC2 (configuration not stated)	7	-2	0	1	1	-1
CNC(=O)/C(C#N)=C/c1c(N2CCN(c3ccccc3)CC2)nc2c(C)cccn2c1=O	49*	0	3	0	5	-1
Cc1cc(NCc2ccccn2)n2ncc(-c3ccccc3)c2n1	74*	4.7*	5	3	12*	1.3*
O=C(Nc1ccc(CN2CCOCC2)cc1)c1ccccc1F	7	0	2	3	12*	0
CCN1CCN(C(=O)c2ccc(Cl)c(S(=O)(=O)N(C)c3ccccc3)c2)CC1	0	6.0*	0	0	-1	-1
